Consider 46 molecules from PubChem BioAssay (NCATS).

Results filed as inconclusive are left out. Unmarked numbers belong to inactive results. Calls of active or inactive are those of the source. Calls follow the shape of the full dose curve.

A short description of test [1]: Primary qHTS for inhibitors of SARS-S pseudo-typed particle cell entry (AID 1479145). Also: nearly all actives have a fitted effect of over 45% in size. As to activity change, negative = inhibition: series mostly up to about 57 µM.
The nature of test [2]: Primary qHTS for Huh7 cytotoxicity: counterscreen for inhibitors of MERS-S pseudotyped particle cell entry (AID 1479147).
The nature of test [3]: Primary qHTS for inhibitors of MERS-S pseudo-typed particle cell entry (AID 1479149; also: nearly all actives have a fitted effect of over 60% in size; also: potency is read from the fitted curve at half-maximal effect; as to activity change, negative = inhibition: series mostly up to about 57 µM). (qHTS replaces the single test concentration by a dilution series.)
Test [4] is described as follows: Primary qHTS for Vero E6 cytotoxicity: counterscreen for inhibitors of SARS-S pseudo-typed particle cell entry (AID 1479150).
% is scaled to controls: 0 for no effect and ±100 for the full control effect.

Consider `CC1CC(OC(=O)c2ccccc2O)CC(C)(C)C1` (centres undefined), for which the Potency result in test [1], in test [2], in test [3] and in test [4] was “inactive” in each case.
For `CCCc1nn(C)c2c(=O)[nH]c(-c3cc(S(=O)(=O)N4CCN(C)CC4)ccc3OCC)nc12`, the Potency entry in test [1], in test [2], in test [3] and in test [4] was “inactive” in each case.
As to `CCCC(=O)O[C@]1(C(=O)CO)CC[C@H]2[C@@H]3CCC4=CC(=O)CC[C@]4(C)[C@H]3[C@@H](O)C[C@@]21C`, the Potency result in test [1], in test [2], in test [3] and in test [4] was “inactive” each time.
Turning to `Cc1cc2c(cc1CC(=O)c1sccc1S(=O)(=O)Nc1onc(C)c1Cl)OCO2`, the Potency entry in test [1], in test [2], in test [3] and in test [4] was “inactive” in each case.
Consider `C[C@](N)(Cc1ccc(O)cc1)C(=O)O`, for which the activity change, negative = inhibition in test [1] is -0.396% [at 5.34 µM]. In addition, the outcome in test [2] and in test [3] was “inactive [at 5.34 µM]” each time. Besides, the activity change, negative = cytotoxicity in test [4] was -24.5% [at 5.34 µM].
Consider `O=C(O)[C@@H](O)[C@H](O)[C@H](O)[C@@H](O)C(=O)O`, for which the Potency result in test [1], in test [2], in test [3] and in test [4] was “inactive” throughout.
Consider `O=S(=O)(O)c1ccc(O)cc1`, for which the Potency result in test [1], in test [2], in test [3] and in test [4] was “inactive” in each case.
Regarding `CC[C@H](C)[C@H](N)C(=O)O`, the Potency entry in test [1], in test [2], in test [3] and in test [4] was “inactive” each time.
`COC(=O)c1cc(Cl)ccc1NS(=O)(=O)C(F)(F)F`: the Potency result in test [1], in test [2], in test [3] and in test [4] was “inactive” throughout.
As for `CCOC(=O)c1ccc(N)cc1`, the Potency entry in test [1], in test [2], in test [3] and in test [4] was “inactive” throughout.
With `CC(=O)SCC(CC(=O)c1ccc(C)cc1)C(=O)O` (centres undefined), the Potency result in test [1], in test [2], in test [3] and in test [4] was “inactive” in each case.
For the molecule `CC(=O)OCC(=O)[C@@]1(O)CC[C@H]2[C@@H]3CCC4=CC(=O)CC[C@]4(C)[C@H]3C(=O)C[C@@]21C`, the Potency result in test [1], in test [2], in test [3] and in test [4] was “inactive” in each case.
As to `CCCCCCOc1ccccc1C(N)=O`, the Potency result in test [1], in test [2] and in test [4] was “inactive” throughout. The Potency in test [3] is 20 µM (active).
`NNC(=O)c1ccncc1`: the Potency entry in test [1], in test [2], in test [3] and in test [4] was “inactive” in each case.
As for `O=C(c1ccccc1)C(O)c1ccccc1` (centres undefined), the Potency result in test [1], in test [2], in test [3] and in test [4] was “inactive” each time.
For the molecule `CCCCCCCCCCC[C@@H](C[C@@H]1OC(=O)[C@H]1CCCCCC)OC(=O)[C@H](CC(C)C)NC=O`, the Potency entry in test [1], in test [2], in test [3] and in test [4] was “inactive” throughout.
With `O=C(N[C@H](CO)[C@H](O)c1ccc([N+](=O)[O-])cc1)C(Cl)Cl`, the Potency entry in test [1], in test [2], in test [3] and in test [4] was “inactive” each time.
Regarding `CCC1=C(C)CN(C(=O)NCCc2ccc(S(=O)(=O)NC(=O)NC3CCC(C)CC3)cc2)C1=O` (centres undefined), the Potency entry in test [1], in test [2], in test [3] and in test [4] was “inactive” each time.
With `CCC[C@@H]1C[C@@H](C(=O)N[C@@H]([C@H]2O[C@H](SC)[C@H](O)[C@@H](O)[C@H]2O)[C@@H](C)O)N(C)C1`, the Potency result in test [1], in test [2], in test [3] and in test [4] was “inactive” in each case.
On to `CCOC(=O)[C@H](CCc1ccccc1)N[C@@H](C)C(=O)N1CCC[C@H]1C(=O)O`, for which the Potency result in test [1], in test [2], in test [3] and in test [4] was “inactive” throughout.
For the molecule `O=C1CC[C@H](C(=O)N2CCCCC2)N1`, the Potency entry in test [1], in test [2], in test [3] and in test [4] was “inactive” each time.
On to `O=C(O)Cc1cccc2ccccc12`, for which the Potency result in test [1], in test [2], in test [3] and in test [4] was “inactive” in each case.
For the molecule `O=C(COCCOCCOCC(=O)Nc1c(I)cc(I)c(C(=O)O)c1I)Nc1c(I)cc(I)c(C(=O)O)c1I`, the Potency result in test [1], in test [2], in test [3] and in test [4] was “inactive” in each case.
In the case of `CCCCCCCCCCCCCCCCCC(=O)OCC(O)CO` (centres undefined), the Potency entry in test [1], in test [2], in test [3] and in test [4] was “inactive” each time.
On to `CCCC(=O)OCOC(=O)C1=C(C)NC(C)=C(C(=O)OC)C1c1cccc(Cl)c1Cl` (centres undefined), for which the Potency entry in test [1], in test [2], in test [3] and in test [4] was “inactive” in each case.
Turning to `Nc1nc(=O)n([C@@H]2CS[C@H](CO)O2)cc1F`, the Potency result in test [1], in test [2], in test [3] and in test [4] was “inactive” in each case.
For `C#CC(O)(C=CCl)CC` (centres undefined), the Potency result in test [1], in test [2], in test [3] and in test [4] was “inactive” throughout.
For the molecule `CC(C)(C)NC[C@H](O)COc1nsnc1N1CCOCC1`, the Potency result in test [1], in test [2], in test [3] and in test [4] was “inactive” each time.
With `COC(=O)C(c1ccccc1)C1CCCCN1` (centres undefined), the Potency entry in test [1], in test [2], in test [3] and in test [4] was “inactive” throughout.
Regarding `CCCN1CCCC[C@H]1C(=O)Nc1c(C)cccc1C`, the Potency entry in test [1], in test [2], in test [3] and in test [4] was “inactive” in each case.
Consider `O=C(O)c1ccccc1Nc1cccc(C(F)(F)F)c1`, for which the Potency entry in test [1], in test [2], in test [3] and in test [4] was “inactive” each time.
As for `Cc1ccc(C(C)C)c(O)c1`, the Potency result in test [1], in test [2], in test [3] and in test [4] was “inactive” throughout.
Consider `O=C(O)c1cc(O)c(O)c(O)c1`, for which the Potency entry in test [1], in test [2], in test [3] and in test [4] was “inactive” each time.
As to `OCCc1ccccc1`, the Potency result in test [1], in test [2], in test [3] and in test [4] was “inactive” each time.
On to `C[C@](O)(CS(=O)(=O)c1ccc(F)cc1)C(=O)Nc1ccc(C#N)c(C(F)(F)F)c1`, for which the Potency result in test [1], in test [2], in test [3] and in test [4] was “inactive” throughout.
Regarding `COCCCN1CCC(NC(=O)c2cc(Cl)c(N)c3c2OCC3)CC1`, the Potency entry in test [1], in test [2], in test [3] and in test [4] was “inactive” throughout.
Turning to `CC(=O)OCC(=O)[C@@]1(O)[C@H](C)C[C@H]2[C@@H]3CCC4=CC(=O)C=C[C@]4(C)[C@@]3(F)[C@@H](O)C[C@@]21C`, the Potency result in test [1], in test [2], in test [3] and in test [4] was “inactive” in each case.
As to `NS(=O)(=O)c1cc(-c2nn[nH]n2)c(NCc2cccs2)cc1Cl`, the Potency result in test [1], in test [2], in test [3] and in test [4] was “inactive” throughout.
As to `CCOC(=O)Oc1ccc(CCNC(=O)[C@H](CCSC)NC(C)=O)cc1OC(=O)OCC`, the Potency result in test [1], in test [2], in test [3] and in test [4] was “inactive” in each case.
Take `CC(CC(C#N)(c1ccccc1)C(C)C)N(C)C` (centres undefined): the Potency entry in test [1], in test [2], in test [3] and in test [4] was “inactive” in each case.
As for `NCCS(=O)(=O)O`, the Potency entry in test [1], in test [2], in test [3] and in test [4] was “inactive” each time.
Take `Nc1nc(/C(=C/CC(=O)O)C(=O)N[C@@H]2C(=O)N3C(C(=O)O)=CCS[C@H]23)cs1`: the Potency result in test [1], in test [2], in test [3] and in test [4] was “inactive” throughout.
For `NC(=O)c1ncn([C@@H]2O[C@H](CO)[C@@H](O)[C@H]2O)c1O`, the Potency entry in test [1], in test [2], in test [3] and in test [4] was “inactive” each time.
For `COC1CC(=C(c2cccs2)c2cccs2)C[N+](C)(C)C1` (centres undefined), the Potency entry in test [1], in test [2], in test [3] and in test [4] was “inactive” throughout.
Consider `CN1C(=O)OC(C)(C)C1=O`, for which the Potency entry in test [1], in test [2], in test [3] and in test [4] was “inactive” each time.
Take `CCC(=O)c1c(O)cc(O)cc1O`: the Potency result in test [1], in test [2], in test [3] and in test [4] was “inactive” each time.
